LASV entry inh – qHTS for Inhibitors of binding or entry into cells for Lassa Virus | Lassa virus pseudotype entry inhibition, cell reporter | Potency, µM (doses to about 37.9 µM), inactives show top-dose activity change, negative = inhibition, hits mostly inhibitors | hit rate 1.2% among 300,000 | AID 540256, 2011; calls by dose curve; tested in HEK293 cells; note: potency is the fitted concentration of half-maximal effect; % is set by controls: 0 for no effect and ±100 for the full control effect; nearly all actives have a fitted effect of over 50% in size
CHX counter – Cycloheximide Counterscreen for Small Molecule Inhibitors of Shiga Toxin; hit rate 12% among 300,000; max response, %; cell reporter, cycloheximide protein synthesis inhibition counterscreen; in the data active = max response mostly above about 13%, no sharp cut-off; inactive = mostly below about 14%; note: read at 38.3 µM for the half of the compounds with a filed dose; 0% is about no effect
MARV entry inh – qHTS for inhibitors of binding or entry into cells for Marburg Virus. hit rate 1.8% among 300,000. Marburg virus pseudotyped entry inhibition, cell reporter. AID 540276, 2011. Potency, µM (doses to about 37.8 µM), for inactives: top-dose activity change, negative = inhibition, usual class: inhibitors; calls by dose curve; tested in HEK293 cells; note: potency is the fitted concentration of half-maximal effect; % is set by controls: 0 for no effect and ±100 for the full control effect
Shiga inhibitor – A qHTS for Small Molecule Inhibitors of Shiga Toxin; AID 2315, 2010; Vero cells, Shiga toxin protein synthesis inhibition reporter; inhibition, % at 38.7 µM; hit rate 9.2% among 290,000; in the data active = inhibition mostly above about 28%, no sharp cut-off; inactive = mostly below about 43%; note: 0% is about no effect
* hit, by the source's call; ? = inconclusive; . = no result shown; [ ] = remark or other dose. A selection: hits, their analogues and other compounds. The true share with any hit is near 12%.

SMILES	LASV entry inh	CHX counter	MARV entry inh	Shiga inhibitor
COc1ccc(C(=O)NCCc2nnc3ccc(SCC(=O)Nc4ccccc4)nn23)cc1	-1%	44*	14%	73*
COc1ccc(/C=C(\NC(=O)c2ccccc2)C(=O)NCc2ccco2)cc1OC	-3%	-1	-18%	16
CCOc1cccc2sc(N(CCN(C)C)C(=O)CCS(=O)(=O)c3ccccc3)nc12	3%	.	?	.
c1ccc(CN2CCN(C3=Nc4cccc5cccc3c45)CC2)cc1	-17%	18*	?	48
O=C1N(Cc2cccc(Cl)c2)C[C@@H]2C[C@@H](c3cccn3-c3nccs3)N3CCC[C@@]123	?	-3	11µM*	-5
CN1CCN(C(=O)COc2ccc3ccccc3c2)CC1	24%	14*	?	31*
CCOC(=O)[C@@H](C#N)[C@@H](Cc1ccccc1)c1ccco1	.	.	1%	.
CCOC(=O)Cc1csc(N/N=C\c2cccc(Br)c2)n1	0%	11*	-20%	52*
C/C(=N/NC(=O)c1ccco1)c1ccc(NC(=O)c2ccc(F)cc2)cc1	?	90*	-11%	58*
Cc1nc2cc(-c3cccc(F)c3)nn2c(N2CCN(C(=O)c3ccco3)CC2)c1C	14%	61*	24%	94*
COc1ccc(C(=O)Nc2ccc3ccccc3c2)c(OC)c1	?	30*	?	86*
CCOc1ccc(NC(=S)NC(=O)/C=C/c2ccco2)cc1	-8%	13*	?	.
O=C(NCc1cccs1)C1CC(c2ccc(Cl)c(Cl)c2)=NO1 (stereo not drawn)	.	5	.	9
CCN(CC)CC(O)CN1c2ccccc2Sc2ccccc21 (stereo not drawn)	?	1	3.2µM*	-6
O=C(Nc1ccccc1)OCCCCOC(=O)Nc1ccccc1	9%	.	-2%	.
Cn1c(=O)n(C)c2cc(N3CCOCC3)c(NC(=O)c3ccc(C(C)(C)C)cc3)cc21	-8%[46.1 µM]	.	3%[46.1 µM]	.
COc1cccc(-c2nnc3n2N=C(c2c(OC)cccc2OC)CS3)c1OC	.	-5	.	-4
Cn1cnc2cc(NCc3ccc(Cl)cc3)ccc21	.	45*	.	60*
C#CC1(O)C2C=C(OC)C(=O)C1C(c1ccccc1)C2C (stereo not drawn)	.	.	26%[14.2 µM]	.
Fc1cccc(/C=N/Nc2ccc3ccccc3n2)c1	?	21*	6.3µM*	37
O=C(NNC(=O)c1ccccc1Cl)c1cccs1	17%	31	?	35*
CC(C)(C)c1ccc(N/N=C(\C#N)S(=O)(=O)C(C)(C)C)cc1	?	9	10µM*	13
O=C1CCCC/C1=C/Nc1ccc(S(=O)(=O)Nc2ncccn2)cc1	8%	6	18%	59
O=C(Cc1ccsc1)NNC(=O)c1ccccc1Cl	24%	.	0%[46.1 µM]	.
O=C(Nc1cccc2ccccc12)N1N=CCC1c1ccccc1 (stereo not drawn)	?	59*	-5%[46.1 µM]	109*
SMILES	LASV entry inh	CHX counter	MARV entry inh	Shiga inhibitor
O=C1CN(C(=O)COc2ccc(F)cc2Br)c2ccccc2N1	-11%[46.1 µM]	15	9%[46.1 µM]	36*
C/C(=N\NC(=O)c1cc(-c2ccc(Br)s2)[nH]n1)c1ccncc1	19%[46.1 µM]	-4	?	-8
Cc1cnc(NC(=O)CCCc2nc3ccccc3s2)s1	?	4	?	14
CN(C(=O)c1ccccc1[N+](=O)[O-])c1ccccc1C(=O)NCc1ccccc1	25%	-3	4%	-3
C/C(=N\NC(=O)c1c(Br)c(C)nn1C)c1cccc(NC(=O)C2CCC2)c1	11%	12	?	25
COc1ccc2[nH]c(C(=O)N/N=C/c3ccc(O)cc3O)cc2c1	.	8	.	17
O=C(CC1CCCC1)Nc1nc2ccccc2[nH]1	-13%	28*	?	56
Cc1ccc(S(=O)(=O)N2CCOCC2)cc1C(=O)NC(=S)N1CC(C)OC(C)C1 (stereo not drawn)	.	1	.	5
Cc1[nH]c2ccc(C(=O)N3CCC(C(N)=O)CC3)cc2c1C	-2%	.	1%	.
CCCCC(=O)Nc1nnc(-c2ccc(OC)cc2)s1	2%	23	5%	35*
S=C(Nc1ccccc1)N1N=CCC1c1ccccc1 (stereo not drawn)	4%	26*	13%	78*
COC(=O)C1=C(C(=O)OC)[C@@H]2Nc3ccccc3[C@@]23C[C@@H](C(=O)OC)N(C(=O)Nc2ccc(C(F)(F)F)cc2)C3=N1	.	.	-15%[14.2 µM]	.
COc1ccccc1NC(=O)Nc1ccc(C(N)=O)cc1	.	13*	.	19
COc1ccc2c(c1OC)C(=O)N(c1cccc(C(F)(F)F)c1)C2	?	20*	4%	103*
Cn1nnc2ccccc2c1=O	-3%[46.1 µM]	-5	1%[46.1 µM]	7

High-throughput results from PubChem BioAssay.
